The whole screen tested about 310,000 compounds, of which about 14,000 (4.5%) showed an effect of 50% or more. The effect is printed as a negative number. This is one part of a sample in which strong results are shown more often than they occur.
What follows are compounds tested against human ether-à-go-go-related gene (hERG) potassium channel (human, UniProt Q12809) (assay: primary screen, population patch clamp on CHO cells stably expressing hERG; higher = less effect of the substance).
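Further: peak tail current of the secondary pulse compared with the same well before compound.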

Chain of human ether-à-go-go-related gene (hERG) potassium channel (Q12809 whole entry, looked up): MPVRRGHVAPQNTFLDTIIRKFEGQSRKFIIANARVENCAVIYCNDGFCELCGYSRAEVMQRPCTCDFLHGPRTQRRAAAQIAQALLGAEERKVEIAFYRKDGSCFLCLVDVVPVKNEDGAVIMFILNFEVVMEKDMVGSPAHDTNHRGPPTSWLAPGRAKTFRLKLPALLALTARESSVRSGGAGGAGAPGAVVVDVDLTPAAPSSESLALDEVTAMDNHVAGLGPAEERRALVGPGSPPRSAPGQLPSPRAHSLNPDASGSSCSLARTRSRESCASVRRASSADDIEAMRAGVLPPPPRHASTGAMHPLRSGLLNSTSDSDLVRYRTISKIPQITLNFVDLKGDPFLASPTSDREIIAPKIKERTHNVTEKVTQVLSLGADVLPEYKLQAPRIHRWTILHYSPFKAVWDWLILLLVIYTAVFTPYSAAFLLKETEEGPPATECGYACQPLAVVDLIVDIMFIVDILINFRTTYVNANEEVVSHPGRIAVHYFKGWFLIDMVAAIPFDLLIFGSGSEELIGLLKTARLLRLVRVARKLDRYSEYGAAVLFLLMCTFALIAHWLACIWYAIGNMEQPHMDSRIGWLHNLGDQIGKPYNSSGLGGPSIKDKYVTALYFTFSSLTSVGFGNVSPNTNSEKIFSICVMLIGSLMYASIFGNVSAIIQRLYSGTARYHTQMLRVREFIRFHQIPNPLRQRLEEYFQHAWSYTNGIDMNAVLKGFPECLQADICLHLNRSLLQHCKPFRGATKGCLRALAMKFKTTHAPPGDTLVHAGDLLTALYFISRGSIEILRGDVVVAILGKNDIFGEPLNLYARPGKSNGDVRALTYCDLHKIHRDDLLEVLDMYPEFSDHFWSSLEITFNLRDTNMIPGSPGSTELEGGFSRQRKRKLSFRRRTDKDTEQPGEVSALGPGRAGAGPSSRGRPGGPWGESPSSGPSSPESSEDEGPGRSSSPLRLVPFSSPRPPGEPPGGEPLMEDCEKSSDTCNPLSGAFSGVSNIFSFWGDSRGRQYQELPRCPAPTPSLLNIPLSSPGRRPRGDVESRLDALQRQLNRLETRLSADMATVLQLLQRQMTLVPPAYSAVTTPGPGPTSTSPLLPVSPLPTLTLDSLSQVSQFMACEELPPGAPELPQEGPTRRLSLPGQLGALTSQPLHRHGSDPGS

Row | SMILES | hERG current change (%, negative = inhibition) at 10uM [%]
1 | CCN(CC)CCOc1ccc2c(c1)C(=NO)c1cc(OCCN(CC)CC)ccc1-2.Cl | -16.4
2 | CS(=O)(=O)N(Cc1ccccc1)c1ccc(C(=O)Nc2ccc(C(N)=O)cc2)cc1 | 12.8
3 | COc1ccc(C(c2nnnn2Cc2ccccc2)N2CCN(c3nc4ccccc4s3)CC2)cc1 (stereo not shown) | 13.7
4 | CCCC(=O)NC(C)c1nc2ccccc2n1C(C)C (stereo not shown) | 8.05
5 | COCCOc1cc(NC(=O)c2cccc(OC)c2)c(Cl)cc1Cl | 6.22
6 | NC(=O)C1CCCN(C(=O)c2ccc(Cl)cc2)C1 (stereo not shown) | 6.59
7 | COc1cc2c(cc1NC(=O)c1cc(-c3cccnc3)nc3ccc(C)cc13)oc1ccccc12 | 8.86
8 | CC1=C(C(=O)N2CCCC(CCC(=O)NCc3ccc(F)c(F)c3)C2)OCCO1 (stereo not shown) | 3.36
9 | CCc1nc(SCc2ccccc2C)n[nH]1 | 26.9
10 | COc1cc2c(cc1OC)CN(C(=O)/C=C/c1ccc([N+](=O)[O-])cc1)CC2 | -55.1
11 | CC(C)Oc1cccc(C(=O)C2CCCN(S(=O)(=O)C(C)C)C2)c1 (stereo not shown) | -21.7
12 | CCC1(CCc2ccncc2)C(=O)NC(=O)NC1=O | -4.69
13 | Cc1ccc(C2CC(=O)N(c3ccc(F)cc3)C3=C2C(=O)CCC3)cc1 (stereo not shown) | 0.885
14 | Cc1ccc(Cn2nnc3c(=O)[nH]c(C4CCCN(C(=O)Nc5ccc(F)cc5)C4)nc32)cc1 (stereo not shown) | -5.1
15 | COC(=O)c1c(NC(=O)c2ccc([N+](=O)[O-])o2)sc2c1CCN(C(C)C)C2.Cl | -25.1
16 | Cc1ccc2c(c1)N(CCCC(=O)NCCC1=CCCCC1)C(=O)CO2 | -9.81
17 | CCOc1nc(Nc2ccccc2)nc(OCC)n1 | -21.7
18 | O=C(Cc1coc2cc3c(cc12)CCC3)NCC1(N2CCCCC2)CCCCC1 | -76.9
19 | O=C(Nc1ccc(F)cc1)N1CCN(c2ccc3nnc(-c4ccc(F)cc4)n3n2)CC1 | -73.5
20 | Cn1c(C(=O)NCCN2CCc3ccccc3C2)cc2c(=O)n(C)c3ccccc3c21 | -11.8
21 | CCOC(=O)CC(NC(=O)c1cc2ccccc2oc1=O)c1cccc([N+](=O)[O-])c1 (stereo not shown) | -58.5
22 | COc1ccc2cc3cc(C(=O)NCCCN4CCc5ccccc5C4)sc3nc2c1 | -32.7
23 | CCN1CCN(Cc2nc3cc(NC(=O)COc4ccc([N+](=O)[O-])cc4)ccc3n2C)CC1 | -18.7

Row | SMILES | hERG current change (%, negative = inhibition) at 10uM [%]
24 | CCOC(=O)N1CCN(C(=O)COC(=O)COc2c(C)cc(C)cc2C)CC1 | -9.8
25 | Cc1ccc(SCC(=O)Nc2oc(C)c3c(C)n[nH]c(=O)c23)cc1C | -27.6
26 | OCC1(CCOc2ccccc2)CCN(Cc2ccccc2C(F)(F)F)CC1 | -34.2
27 | COC(=O)c1ccc(C2/C(=C(\O)c3ccc4c(c3)OCCO4)C(=O)C(=O)N2CCCN(C)C)cc1 (stereo not shown) | -55.9
28 | O=C(N/N=C\c1ccc(Cl)s1)c1cccs1 | 23.2
29 | Cc1ccc2c(c1)c1nnc(SCC(=O)N3CCN(c4ccc(F)cc4)CC3)nc1n2CC(=O)O | -63.1
30 | CCNC(=S)N1CCN(CCN=CC2=C(O)CC(c3ccco3)CC2=O)CC1 (stereo not shown) | 0.166
31 | COc1cc(-c2noc(C)c2C(=O)NCCc2c[nH]c3ccccc23)cc(OC)c1OC | 0.397
32 | Cc1ccccc1CNC(=O)C1CCCN(c2nnc(C)c3c(C)n(-c4ccccc4)nc23)C1 (stereo not shown) | -5.38
33 | CCCOc1ccc(NC(=O)CC2C(=O)N(CC)C(=S)N2CCCN2CCN(Cc3ccccc3)CC2)cc1 (stereo not shown) | -50.5
34 | C/C(=N/NC(=O)CN1CCN(S(=O)(=O)c2ccc(Br)cc2)CC1)c1ccco1 | -68.9
35 | CCOC(=O)C1(Cc2cccc(F)c2)CCN(Cc2cnn(CC)c2C)CC1 | -16.6
36 | COc1ccc(S(=O)(=O)N2CCOCC2)cc1NC(=O)c1ccc2c(c1)OCO2 | 12.6
37 | FC(F)Oc1ccc(-c2c[n+]3c(n2-c2ccccc2)CCCCC3)cc1 | -70.3
38 | CCN(CC(=O)Nc1c(F)cccc1F)C(=O)COc1ccc2c(c1)CCC2 | -2.81
39 | CCOC(=O)CSc1nnc(-c2ccco2)n1-c1ccc(C)cc1 | -61.9
40 | O=C(CNC(=O)C1COc2ccccc2O1)N/N=C\c1ccc(Cl)cc1 (stereo not shown) | -69.4
41 | C=CCCC(=O)NC1CC(C)(C)Cc2c1cnn2-c1ccc(OC)cc1 (stereo not shown) | -46
42 | C/C(=N\NC(=O)C1(C)CC1(Br)Br)c1ccc(NC(=O)C2CCC2)cc1 (stereo not shown) | 7.51
43 | O=C(c1cccc(N2C(=O)C3C4C=CC(C4)C3C2=O)c1)N1CCN(c2ccccc2)CC1 (stereo not shown) | -1.68
44 | Nc1c2c(nc3ccc(Br)cc13)N(c1ccccc1)CC2.O=C(O)C(=O)O | -21.3
45 | N#CCC(=O)Nc1ccc(C(=O)OCC(=O)C23CC4CC(CC(C4)C2)C3)cc1 | 12.7
46 | CC(C(=O)OCC(=O)c1ccc([N+](=O)[O-])cc1)N1C(=O)C2C3C=CC(C3)C2C1=O (stereo not shown) | -43

Row | SMILES | hERG current change (%, negative = inhibition) at 10uM [%]
47 | COCCCn1c(SCC(=O)Nc2cccc(C(=O)OC)c2)nnc1-c1ccncc1 | -15.8
48 | COc1ccc(-c2nn(-c3ccccc3)cc2C(=O)NC(=S)N2CCOCC2)cc1OC | 30.1
49 | CC(=O)N1CCN(CCN=CC2=C(O)CC(c3cccs3)CC2=O)CC1 (stereo not shown) | 8.53
50 | CCN(CC(=O)NCc1cccs1)C(=O)COc1ccc(C(N)=O)cc1 | 6.69
51 | CSc1ccc(/C=C/C(=O)N2CCCN(C)CC2)cc1.Cl | -26.6
52 | CS(=O)(=O)c1nc(S(=O)(=O)c2ccc(Cl)cc2)c(N2CCOCC2)s1 | 12.1
53 | Cc1occc1-c1nnc(SCC(=O)N2CCN(c3ccccc3F)CC2)n1C | 4.99
54 | Cc1cccc(C2(c3cccc(C)c3)CC2C(=O)NCC2CCCO2)c1 (stereo not shown) | -6.94
55 | CN1CCN(C2CCCCC2NS(=O)(=O)c2ccccc2)CC1 (stereo not shown) | 9.24
56 | Cc1cc(OCc2cccc(Cl)c2)c(C)cc1CN1CCOCC1 | 0.275
57 | O=C(Nc1ncc2c(n1)CC(c1ccccc1)CC2=O)c1ccco1 (stereo not shown) | -21.9
58 | O=C(CCn1cncn1)N1CCCC(N2CCN(c3cccc(C(F)(F)F)c3)CC2)C1 (stereo not shown) | -35.8
59 | O=S(=O)(Cc1cc(NCc2ccccc2)nc(-c2ccncc2)n1)c1ccccc1 | 20.3
60 | O=C(Cc1ccc(F)cc1)N1CCN=C1SCc1ccc([N+](=O)[O-])cc1 | -47.3
61 | Cn1nnnc1SCC(=O)Nc1ccc(N2CCOCC2)cc1 | 5.57
62 | CC1(C)Cc2c(cnn2-c2ccc(F)cc2)C(NC(=O)C(C)(C)O)C1 (stereo not shown) | -0.859
63 | CN(Cc1ccc(Br)cc1)C(=O)CCN1C(=O)c2cccc([N+](=O)[O-])c2C1=O | 21.8
64 | O=C(c1cc2ccccc2o1)N(Cc1ccco1)Cc1cccs1 | -35.4
65 | c1ccc(Cn2cc(CN3CCCO3)c(-c3ccc4c(c3)OCO4)n2)cc1 | 15.9
66 | Cc1ccc(N(CC(O)CN(C)C)S(=O)(=O)c2ccccc2)cc1.Cl (stereo not shown) | -68.1
67 | CN(CC(=O)Nc1ccc(C#N)cc1)Cc1ccc(Cl)cc1Cl | -66.8
68 | CCN1CCN(Cc2cc(C(C)(C)C)c(O)c(C(C)(C)C)c2)CC1 | -26.5
69 | O=C1CC(=O)N(c2ccccc2)C(=O)N1c1ccccc1 | 2.76

Row | SMILES | hERG current change (%, negative = inhibition) at 10uM [%]
70 | O=C(O)c1ccc(N/N=C/c2ccc(-c3cccc(Cl)c3)o2)cc1 | 8.51
71 | CCOC(=O)C1(CC2CCCCO2)CCN(S(=O)(=O)c2ccc(OC)cc2)CC1 (stereo not shown) | -38.3
72 | COc1ccc(CN2C(=O)NC3(CCOc4ccccc43)C2=O)cc1F (stereo not shown) | -13.4
73 | Cl.Cn1nnnc1SCCNCc1ccccc1OCc1ccc(Cl)cc1 | -53.4
74 | CCOC(=O)c1ccc(NC(=O)N2C3CCCC2CC(NC(C)=O)C3)cc1 (stereo not shown) | -11.6
75 | Cn1c(C(=O)O)ccc1S(=O)(=O)N(Cc1ccccc1)Cc1ccccc1 | 16.5
76 | CCOC(=O)C1CCCN(C(=O)c2ccc(-c3ccc([N+](=O)[O-])cc3)o2)C1 (stereo not shown) | -56.1
77 | Cc1cc(N2CCN(c3ccccc3)CC2)nc2ccccc12 | 3.04
78 | Cc1nn(-c2ccccc2)c(Cl)c1C(=O)N1CCN(c2ncnc3c2cnn3-c2ccccc2)CC1 | -29.1
79 | Cc1cccc(CSCCNC(=O)c2ccc(N(C)S(=O)(=O)c3ccccc3)cc2)c1 | -4.05
80 | Cc1ccc(Nc2c([N+](=O)[O-])cc(C(=O)N3CC(=O)Nc4ccccc43)cc2[N+](=O)[O-])c(C)c1 | 15.2
81 | Cc1cc(C)n(-c2nc3ccccc3nc2N2CCN(S(=O)(=O)c3ccc(F)c(C)c3)CC2)n1 | 9.54
82 | Cc1cc(=O)n2nc(N3CCCC(C(=O)N4CCOCC4)C3)sc2n1 (stereo not shown) | 3.1
83 | CC(C)=CCN1CCN(Cc2cccc3c2OCO3)CC1CCO (stereo not shown) | -12.6
84 | Cc1ccc(-n2c(SCC(=O)OC(C)C)nnc2-c2ccco2)cc1 | -37.7
85 | CC(C)c1ccc(OCc2ccc(C(=O)NN3CCN(C)CC3)o2)cc1 | -31.7
86 | CC(=O)Nc1ccc(S(=O)(=O)NCCCN2CCOCC2)cc1 | 16
87 | O=C(NNC(=O)C1CCC1)c1cccc(Cl)c1 | -5.52
88 | O=C(c1ccc(-c2ccccc2)cc1)C1CCCN(Cc2ccncc2)C1 (stereo not shown) | -62.6
89 | Cc1cccc(NC(=O)COc2coc(CN3CCN(Cc4ccccc4)CC3)cc2=O)c1 | -65
90 | O=C1NC(=O)C(CCc2ccncc2)(C2CCCCC2)C(=O)N1 | 5.77
91 | O=C(O)c1ccccc1OC(=O)C12CC3CC(CC(C3)C1)C2 | 18.1
